Shn3 3UTR inh – inhibitors of Schnurri-3 3'UTR reporter in osteoblasts | actives 0.52% (n = 360,000) | inhibition, % at 12.5 µM | Clone20 osteoblast Shn3 3'UTR firefly luciferase, 24 h;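 active means mean inhibition of at least 75% with every replicate also reaching 75%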;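 further: 0% = median of neutral control wells and 100% = pilot-screen positive control compound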
Mdm2-MdmX inh – disrupts the human Mdm2-MdmX interaction | O15151+Q00987 | AID 485346 | inhibition, % at 8 µM | actives 3% (n = 330,000) | SaOS-2 split-luciferase Mdm2/MdmX complementation, luminescence;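 active means inhibition of at least 50% at 8 µM in the primary screen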
Target sequence (O15151 whole entry, looked up): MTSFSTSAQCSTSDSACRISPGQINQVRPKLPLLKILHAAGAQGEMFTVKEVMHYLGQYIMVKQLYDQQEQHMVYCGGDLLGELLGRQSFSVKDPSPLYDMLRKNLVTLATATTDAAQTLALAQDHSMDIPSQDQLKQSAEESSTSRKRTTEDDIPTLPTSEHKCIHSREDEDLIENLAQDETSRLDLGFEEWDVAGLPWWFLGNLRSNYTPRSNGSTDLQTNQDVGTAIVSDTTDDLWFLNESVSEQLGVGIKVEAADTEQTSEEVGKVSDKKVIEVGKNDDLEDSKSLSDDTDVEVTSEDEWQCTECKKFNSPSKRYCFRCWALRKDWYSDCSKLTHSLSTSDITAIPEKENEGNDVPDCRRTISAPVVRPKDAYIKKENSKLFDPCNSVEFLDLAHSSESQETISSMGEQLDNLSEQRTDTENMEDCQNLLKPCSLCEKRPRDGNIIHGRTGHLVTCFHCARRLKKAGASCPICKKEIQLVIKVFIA
Target sequence (Q00987 whole entry, looked up): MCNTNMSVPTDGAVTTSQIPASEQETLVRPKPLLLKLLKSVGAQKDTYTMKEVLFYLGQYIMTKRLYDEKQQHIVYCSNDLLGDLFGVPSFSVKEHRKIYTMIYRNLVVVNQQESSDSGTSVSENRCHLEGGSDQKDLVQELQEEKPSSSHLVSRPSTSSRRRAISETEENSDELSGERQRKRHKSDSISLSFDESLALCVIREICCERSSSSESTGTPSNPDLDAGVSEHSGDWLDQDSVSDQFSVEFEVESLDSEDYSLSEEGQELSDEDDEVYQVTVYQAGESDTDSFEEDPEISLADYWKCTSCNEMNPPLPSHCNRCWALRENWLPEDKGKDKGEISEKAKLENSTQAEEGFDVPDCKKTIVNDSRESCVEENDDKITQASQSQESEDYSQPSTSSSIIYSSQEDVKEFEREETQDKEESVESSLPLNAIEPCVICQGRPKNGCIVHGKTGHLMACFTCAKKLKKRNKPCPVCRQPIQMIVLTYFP
Jurkat NFkB inh – lowers PMA/ionomycin-induced NF-kB signal in Jurkat cells. PMA/ionomycin-induced NF-kB luciferase reporter, luminescence. inhibition, % at 4 µM. actives 0.53% (n = 330,000); in the data active means inhibition above about 50%
Gli-Sufu antag – antagonists of Gli-Sufu signaling | inhibition, % at 5 µM | actives 0.74% (n = 340,000) | Sufu-KO-LIGHT fibroblasts, Gli luciferase reporter luminescence;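 active means inhibition above about 55%, limit read from the data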;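 further: 0% = DMSO-treated cells and 100% = wells with medium but no cells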
697 NFkB inh – inhibitors of the PMA/ionomycin-induced NF-kB reporter in 697 B cells; inhibition, % at 4 µM; AID 435022; 697 B-cell NF-kB luciferase reporter, 16 h; actives 0.33% (n = 330,000); in the data active means inhibition above about 35%
Mdm2-MdmX conf – human Mdm2/MdmX binding inhibition, confirmed; shares compounds with Mdm2-MdmX inh; luminescent assay; inhibition, % at 8 µM; actives 55% (n = 10,000); in the data active means inhibition above about 40%
Full FLuc ctr – full-length luciferase inhibition in Mdm2/MdmX counter-screen. shares compounds with Mdm2-MdmX inh. SaOS-2 full-length luciferase counterscreen, luminescence. inhibition, % at 8 µM. actives 77% (n = 6,200);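 active means mean inhibition at 8 µM reaching about 37%, which flags the compound as non-specific, limit read from the data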;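 further: p53-null SaOS-2 cells with luciferase driven by a doxycycline-inducible promoter; compound on cells about two nights before reading with doxycycline added after day one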
* marks the source's active call; other numbers are inactive results. A selection: hits, their analogues and other compounds. The true share with any hit is near 3.8%.

What do the screens show for `CC(C)NC(=O)c1c(O)c2ccccc2[nH]c1=O`?
Shn3 3UTR inh: -25; Mdm2-MdmX inh: 84*; Jurkat NFkB inh: 0; Gli-Sufu antag: -17; 697 NFkB inh: 11; Mdm2-MdmX conf: 83*; Full FLuc ctr: 46*

Results for Cc1ccc(C)c(OCc2nnc(NC(=O)c3ccc4c(c3)OCO4)s2)c1 ?
Shn3 3UTR inh: 7; Mdm2-MdmX inh: 69*; Jurkat NFkB inh: 17; Gli-Sufu antag: 0; 697 NFkB inh: 4; Mdm2-MdmX conf: 28

How did Nc1nc2ccccc2n1CCOc1ccc(Br)cc1 do in these assays?
Shn3 3UTR inh: 1; Mdm2-MdmX inh: 15; Jurkat NFkB inh: 9; Gli-Sufu antag: 1; 697 NFkB inh: -12

How did COc1ccc(Br)cc1C(C[N+](=O)[O-])c1c(N)n(C)c(=O)n(C)c1=O (centres undefined) do in these assays?
Shn3 3UTR inh: 55; Mdm2-MdmX inh: 50*; Jurkat NFkB inh: 5; Gli-Sufu antag: 7; 697 NFkB inh: 19; Mdm2-MdmX conf: 9

Results for COc1ccc(C(OCC(O)CNCCc2ccc(S(N)(=O)=O)cc2)c2ccc(OC)cc2)cc1 (centres undefined) ?
Shn3 3UTR inh: 9; Mdm2-MdmX inh: 19; Jurkat NFkB inh: -10; Gli-Sufu antag: 5; 697 NFkB inh: -13

Results for COc1ccccc1[C@]1(C)ON(c2ccccc2C(F)(F)F)C1=O ?
Shn3 3UTR inh: -5; Mdm2-MdmX inh: 92*; Jurkat NFkB inh: 8; Gli-Sufu antag: 39; 697 NFkB inh: 28; Mdm2-MdmX conf: 77*; Full FLuc ctr: 37*

Results for Cc1ccc(-n2nnnc2CNC(=O)c2ccc3c(c2)OCO3)cc1C ?
Shn3 3UTR inh: 15; Mdm2-MdmX inh: 0; Jurkat NFkB inh: 25; Gli-Sufu antag: -7; 697 NFkB inh: 9

What do the screens show for `CC(C)CN(C(=O)c1cccc(Cl)c1)c1c(N)n(CC(C)C)c(=O)[nH]c1=O`?
Shn3 3UTR inh: -1; Mdm2-MdmX inh: -8; Jurkat NFkB inh: 8; Gli-Sufu antag: -26; 697 NFkB inh: 6

How did O=C(Cn1cnc([N+](=O)[O-])n1)c1ccccc1 do in these assays?
Shn3 3UTR inh: -8; Mdm2-MdmX inh: -4; Jurkat NFkB inh: -1; Gli-Sufu antag: 24; 697 NFkB inh: 2

Results for COc1ccccc1CNC(=O)CCCOc1cc(=O)n(C)c2ccccc12 ?
Shn3 3UTR inh: -7; Mdm2-MdmX inh: 59*; Jurkat NFkB inh: 3; Gli-Sufu antag: 14; 697 NFkB inh: -2; Mdm2-MdmX conf: 34

How did COc1ccc(-c2oc(=O)c3cc(OC)c(OC)cc3c2/C=C/c2cccc([N+](=O)[O-])c2)cc1 do in these assays?
Shn3 3UTR inh: 4; Mdm2-MdmX inh: 54*; Jurkat NFkB inh: -5; Gli-Sufu antag: 23; 697 NFkB inh: 7; Mdm2-MdmX conf: 15

How did CC(=O)c1c(C)[nH]c(C(=O)Nc2ccc(C)cn2)c1C do in these assays?
Shn3 3UTR inh: 39; Mdm2-MdmX inh: 53*; Jurkat NFkB inh: -7; Gli-Sufu antag: 23; 697 NFkB inh: -100; Mdm2-MdmX conf: 48*; Full FLuc ctr: 74*

What do the screens show for `CCc1nn(CC(=O)NCCC2=CCCCC2)c(=O)c2cc3cc(F)ccc3n12`?
Shn3 3UTR inh: 5; Mdm2-MdmX inh: 50*; Jurkat NFkB inh: -5; Gli-Sufu antag: 0; 697 NFkB inh: 3; Mdm2-MdmX conf: 12

Results for O=C(Cc1nnc(NC(=O)c2ccccc2)s1)N/N=C\c1ccc(O)c(O)c1 ?
Shn3 3UTR inh: -12; Mdm2-MdmX inh: -4; Jurkat NFkB inh: -7; Gli-Sufu antag: 5; 697 NFkB inh: -16

What do the screens show for `CC(=O)NC1=C(Nc2ccc(N(C)C)cc2)C(=O)c2ccccc2C1=O`?
Shn3 3UTR inh: -6; Mdm2-MdmX inh: 70*; Jurkat NFkB inh: -128; Gli-Sufu antag: -59; 697 NFkB inh: -185; Mdm2-MdmX conf: 45*; Full FLuc ctr: 115*

How did C#Cc1ccc([C@@H]2C=C(C(=O)OCC=C)O[C@H](OCc3ccc(CO)cc3)C2)cc1 do in these assays?
Shn3 3UTR inh: -55; Mdm2-MdmX inh: 15; Jurkat NFkB inh: -8; Gli-Sufu antag: -11; 697 NFkB inh: 18

How did C=CCN(Cc1ccc(Cl)s1)C(=O)c1cc(S(=O)(=O)N2CCOCC2)ccc1F do in these assays?
Shn3 3UTR inh: 24; Mdm2-MdmX inh: -12; Jurkat NFkB inh: 7; Gli-Sufu antag: 26; 697 NFkB inh: 9

What do the screens show for `CC(C)n1cc(CN2CCCC(C(=O)Nc3cccc(-c4cc5ccccc5[nH]4)c3)C2)cn1` (centres undefined)?
Shn3 3UTR inh: 33; Mdm2-MdmX inh: 78*; Jurkat NFkB inh: 8; Gli-Sufu antag: 15; 697 NFkB inh: 21; Mdm2-MdmX conf: 18

What do the screens show for `CCOC(=O)[C@@H]1[C@H]2COc3ccccc3[C@@H]2N2C(=O)N(c3cccc(F)c3)C(=O)[C@@]12C`?
Shn3 3UTR inh: 13; Mdm2-MdmX inh: 8; Jurkat NFkB inh: -16; Gli-Sufu antag: -7; 697 NFkB inh: 3

Results for O=C(c1cc(-c2ccc(F)cc2)on1)N1CCCCCC1 ?
Shn3 3UTR inh: -131; Mdm2-MdmX inh: -118; Jurkat NFkB inh: -132; Gli-Sufu antag: -116; 697 NFkB inh: -162

What do the screens show for `COc1ccc(NC(=O)c2[nH]c(C)c(C(C)=O)c2C)cc1S(=O)(=O)N1CCOCC1`?
Shn3 3UTR inh: 12; Mdm2-MdmX inh: 28; Jurkat NFkB inh: -1; Gli-Sufu antag: 7; 697 NFkB inh: 32

How did O=C(c1ccccc1)c1cnc(Nc2ccc(Cl)c(Cl)c2)s1 do in these assays?
Shn3 3UTR inh: -19; Mdm2-MdmX inh: 71*; Jurkat NFkB inh: -9; Gli-Sufu antag: -45; 697 NFkB inh: -12; Mdm2-MdmX conf: 6

How did CCN1CCN(c2ccc(S(=O)(=O)N3CCCCC3)cc2NC(=O)c2cc3ccccc3o2)CC1 do in these assays?
Shn3 3UTR inh: 36; Mdm2-MdmX inh: 62*; Jurkat NFkB inh: 4; Gli-Sufu antag: 36; 697 NFkB inh: -22; Mdm2-MdmX conf: 23

How did CCOc1cccc(/C=C(/C#N)c2nc3ccccc3[nH]2)c1OCC(=O)O do in these assays?
Shn3 3UTR inh: -24; Mdm2-MdmX inh: -3; Jurkat NFkB inh: -12; Gli-Sufu antag: -4; 697 NFkB inh: -18

Results for CCOc1cc(-c2cc(-c3ccccc3)nc(N)c2C#N)ccc1O ?
Shn3 3UTR inh: -8; Mdm2-MdmX inh: 76*; Jurkat NFkB inh: 21; Gli-Sufu antag: 18; 697 NFkB inh: 19; Mdm2-MdmX conf: 61*; Full FLuc ctr: 95*

What do the screens show for `CC(=O)c1c(C)[nH]c(C(=O)COC(=O)CCCOc2ccccc2)c1C`?
Shn3 3UTR inh: -1; Mdm2-MdmX inh: -1; Jurkat NFkB inh: -1; Gli-Sufu antag: 31; 697 NFkB inh: 6

What do the screens show for `CCOC(=O)C1=CCN(S(=O)(=O)c2ccccc2Br)C1c1cccc(F)c1` (centres undefined)?
Shn3 3UTR inh: 5

What do the screens show for `COc1ccccc1CCNC(=O)CNC(=O)Cc1cccc2ccccc12`?
Shn3 3UTR inh: 6; Mdm2-MdmX inh: 11; Jurkat NFkB inh: 10; Gli-Sufu antag: 2; 697 NFkB inh: -5

What do the screens show for `C=CCc1cccc(/C=N/NC(=O)C(C)Nc2cccc(C)c2)c1O` (centres undefined)?
Shn3 3UTR inh: -2; Mdm2-MdmX inh: 71*; Jurkat NFkB inh: 7; Gli-Sufu antag: 6; 697 NFkB inh: 5; Mdm2-MdmX conf: 56*; Full FLuc ctr: 35

Source: PubChem (several laboratories)
